The whole screen tested about 52,000 compounds, of which about 4,300 (8.3%) were called active. The list comes from a sample in which actives are over-represented; it also holds similar structures and randomly drawn compounds. Values without a mark were called inactive. Cut-off read from the data, not from the text of the source: active = survival mostly below about 52% (no sharp cut-off); inactive = mostly above about 56%.
The compounds below were run on DeltatarO mutant (assay: S. aureus survival, RN4220 and DeltatarO strains – OD600, teichoic acid synthesis inhibitors, primary screen (AID 463173)). Settings: S. aureus RN4220 wild type/DeltatarO growth, OD600, 18 h, hits give low values, screened at 18.75 µg/mL (by protocol).

`Cc1ccc(S(=O)(=O)c2nc(-c3ccco3)oc2SC(C)C)cc1` was tested. Which survival did it give?
Its survival is 47%.

How did the survival turn out when `COc1ccccc1-c1cc(C(F)(F)F)nc(S(=O)(=O)CCCC(=O)Nc2cc(Br)ccc2O)n1` was run?
The survival was 45% (active).

`Cc1ccc(-c2nnc3ccccc3c2C(=O)Nc2ccc(C)c(F)c2)cc1` was tested. Which survival did it give?
Its survival is 80%.

For `COc1ccc(CNC(=O)CSc2nc3ccccc3nc2Cc2ccccc2OC)cc1`, which survival is on record?
Its survival is 70%.

`CCN1CCN(C(c2cccc(OC)c2)c2c(O)cc(C)n(Cc3ccco3)c2=O)CC1` (centres undefined) was tested. Which survival did it give?
Its survival is 120%.

With `COc1ccc(CN(C)c2ccc(-c3nc(-c4ccccc4)no3)cc2[N+](=O)[O-])cc1` as the compound, how does the survival read?
Its survival is 71%.

For `CCOC(=O)C1=C(C)N=C2SCCC(=O)N2C1c1ccc(OCc2ccccc2)c(OC)c1` (centres undefined), which survival is on record?
The survival was 133%.

For `CSc1ccccc1-c1nnc(NC(=O)c2ccc3c(c2)OCCO3)o1`, which survival is on record?
Its survival is 119%.

With `COc1ccccc1N1CCN(c2cc(C)nc3c(-c4ccc(Cl)cc4)c(C)nn23)CC1` as the compound, how does the survival read?
Its survival is 87%.

With `Cc1cccc(CNC(=O)c2ccc3nc(Cc4ccccc4)oc3c2)c1` as the compound, how does the survival read?
Its survival is 124%.

With `COc1ccccc1Nc1c2c(nc3ccc(NC(=O)c4ccccc4F)cc13)CCCC2` as the compound, how does the survival read?
The survival was 82%.

`COc1ccc(C(C(=O)NCc2ccccc2)N(C(=O)Cn2nnc3ccccc32)c2ccc(OC)cc2)cc1` (centres undefined) was tested. Which survival did it give?
The survival was 60%.

For `CCC(OC(=O)CN1C(=O)c2ccccc2C1=O)C(=O)NC1CCCC1` (centres undefined), which survival is on record?
The survival was 83%.

`Cc1ccc(NC(=O)COc2ccc3oc4c(c3c2)CCCC4)c(C)c1` was tested. Which survival did it give?
Its survival is 88%.

For `CCn1c(=O)c(C(=O)Nc2ccc(Cl)cn2)c(O)c2ccccc21`, which survival is on record?
The survival was 95%.

With `CCN(CC)c1ccc(NC(=O)c2sc3nc4c(cc3c2N)CN(C)CC4)cc1` as the compound, how does the survival read?
The survival was 181%.

With `Cc1ccc(S(=O)(=O)Nc2ccc(-c3ccc(N4CCCCCC4)nn3)cc2)c(C)c1` as the compound, how does the survival read?
Its survival is 70%.

`CCOc1ccccc1Nc1nc(-c2cccc(Cl)c2)c2c(n1)-c1ccccc1OC2` was tested. Which survival did it give?
Its survival is 61%.

How did the survival turn out when `COc1ccc(NC(=O)c2ccco2)cc1NC(=O)c1c(OC)cccc1OC` was run?
The survival was 51%.

How did the survival turn out when `Cc1ccc(C)c(Cn2c(=O)n(C(C)C)c(=O)c3oc4ccccc4c32)c1` was run?
Its survival is 51% (active).

Which survival does the source give for `CSc1ccc(C(=O)Nc2ccc(-c3nc4ccccc4s3)c(O)c2)cc1` here?
The survival was 32% (active).

With `COC(=O)c1sc(-c2ccccc2)cc1NC(=O)Nc1ccc(Cl)cc1` as the compound, how does the survival read?
The survival was 11% (active).

Which survival does the source give for `COc1ccc(Cl)cc1NC(=O)C(OC)c1ccccc1` (centres undefined) here?
Its survival is 83%.

Which survival does the source give for `CC1(C)C(=O)N(CC(=O)Nc2cccc(F)c2)c2ccc(S(=O)(=O)N3CCCCC3)cc21` here?
Its survival is 81%.

`CCCCN(C)c1ncnc2c1cnn2-c1cccc(Cl)c1` was tested. Which survival did it give?
Its survival is 101%.

With `COc1ccc(F)cc1NC(=O)C1CCN(c2nc(-c3ccc(OC)c(OC)c3)no2)CC1` as the compound, how does the survival read?
Its survival is 48%.

`Cc1ccc(-n2c(=O)c3c(C)c(C)sc3n(Cc3ccc(F)cc3Cl)c2=O)cc1C` was tested. Which survival did it give?
Its survival is 38% (active).

With `COc1ccc(Cn2c(CNS(=O)(=O)c3ccc4c(c3)CCCC4)nc3cccnc32)cc1` as the compound, how does the survival read?
The survival was 128%.

For `CCC(=O)n1nc(-c2cccnc2)nc1NCc1ccc(F)cc1`, which survival is on record?
Its survival is 88%.

With `Cc1ccc(NC(=O)C(Cc2ccccc2)NS(=O)(=O)c2cccc3nsnc23)c(C)c1` (centres undefined) as the compound, how does the survival read?
The survival was 125%.

`O=C(NCCSc1c[nH]c2ccccc12)c1ccccc1Cl` was tested. Which survival did it give?
The survival was 57%.

With `O=C(Nc1ccc(C(=O)N2CCN(c3cccc(Cl)c3)CC2)cc1)c1nsc2ccccc12` as the compound, how does the survival read?
The survival was 79%.

How did the survival turn out when `O=c1c2oc3ccccc3c2n(Cc2ccc(Cl)cc2)c(=O)n1Cc1ccc2c(c1)OCO2` was run?
Its survival is 66%.

For `Cc1ccc(C(=O)NCCSc2c[nH]c3ccccc23)cc1C`, which survival is on record?
The survival was 46% (active).

For `O=C(O)c1cccc(N=NN2CCOCC2)c1`, which survival is on record?
The survival was 80%.

Which survival does the source give for `CS(=O)(=O)N1CCc2cc(C(=O)N3CCN(c4ccccc4F)CC3)ccc21` here?
Its survival is 45%.

`Cc1[nH]n(-c2ccc(Cl)cc2)c(=O)c1C(=O)c1ccccc1` was tested. Which survival did it give?
Its survival is 40% (active).

Which survival does the source give for `CC1CCN(S(=O)(=O)c2ccc(N3CCCCS3(=O)=O)cc2)CC1` here?
Its survival is 71%.

Which survival does the source give for `Cc1oc2ccc(O)c(CN3CCN(Cc4ccccc4)CC3)c2c1C(=O)Nc1ccccc1` here?
The survival was 68%.

Which survival does the source give for `COc1ccccc1-c1noc(-c2ccc(N3CCN(C)CC3)c([N+](=O)[O-])c2)n1` here?
The survival was 113%.

Which survival does the source give for `CCc1ccc(NC(=O)CCn2c(=O)c3cccn3c3ccccc32)cc1` here?
Its survival is 48%.

Which survival does the source give for `CCOc1ccc(NC(=O)N2CCC(CN3CCCCCC3)CC2)cc1` here?
The survival was 115%.

How did the survival turn out when `CCn1c2ccccc2c2cc(NC(=O)COc3ccc(C)cc3C)ccc21` was run?
The survival was -5% (active).

Which survival does the source give for `Cc1ccc(C)c(CNC(=O)c2ccc3c(c2)nc2n3CCC(C)C2)c1` (centres undefined) here?
The survival was 91%.

How did the survival turn out when `Cc1cccc(OCCSc2nc3ccc(NC(=O)COc4ccccc4)cc3s2)c1` was run?
Its survival is 78%.

With `COc1ccc(C(=O)Nc2ccccc2C(=O)NC(C(=O)O)C(C)C)cc1` (centres undefined) as the compound, how does the survival read?
The survival was 84%.

`COc1ccc(-c2cc(C(=O)NCCc3ccc(OC)c(OC)c3)c3ccccc3n2)cc1` was tested. Which survival did it give?
Its survival is 48% (active).

With `COc1ccc(OCC(=O)N2CCc3ccccc3C2)cc1` as the compound, how does the survival read?
The survival was 80%.

`Cc1ccc(C2=NC(c3ccc(F)cc3)=Nc3ccc(C)cc3N2)cc1` was tested. Which survival did it give?
The survival was 72%.

With `O=C(Cc1cccs1)Nc1c(C(=O)Nc2ccc(F)cc2)oc2ccccc12` as the compound, how does the survival read?
Its survival is 94%.

How did the survival turn out when `COc1cc(C2C(C(=O)Nc3ccc(C)cc3C)=C(C)Nc3nc(SCc4ccccc4)nn32)cc(OC)c1OC` (centres undefined) was run?
Its survival is 64%.

For `COc1ccc(C2C=C(c3ccc(F)cc3)Nc3nc(-c4ccc(Cl)cc4)nn32)cc1` (centres undefined), which survival is on record?
The survival was 104%.

For `CC(C)NC(=O)CSc1nnc(Cc2ccccc2)n1Cc1ccco1`, which survival is on record?
The survival was 40% (active).

For `COc1ccc2c(c1)CCc1c(C(=O)Nc3ccccc3C(F)(F)F)noc1-2`, which survival is on record?
The survival was 143%.

For `Cc1c(C(=O)N(Cc2cccc(Cl)c2)Cc2ccco2)oc2ccccc12`, which survival is on record?
Its survival is 40% (active).

With `CCCCN(C)CCNC(=O)Cn1ncc2c([nH]c3ccccc32)c1=O` as the compound, how does the survival read?
The survival was 8% (active).

Which survival does the source give for `CCCNC(=O)C(C)n1nc(C)c2c(C)n(-c3ccccc3)nc2c1=O` (centres undefined) here?
The survival was 102%.

For `CCSc1ncc(Cl)c(C(=O)Nc2c(C(=O)Nc3ccc(Cl)cc3)oc3ccccc23)n1`, which survival is on record?
The survival was 105%.

Which survival does the source give for `O=C(CSc1nc2ccccc2n1Cc1cccc(F)c1)N1CCN(c2ccc(F)cc2)CC1` here?
The survival was 64%.
